Experimental data taken from PubChem BioAssay.
Active and inactive are the calls of the source.

Legend:
[1] = molecular target: Albumin (Bos taurus) (UniProt P02769); assay: bovine serum albumin binders on microarray, profiling panel, artefact control for SMM control protein annotation, biochemical, small-molecule microarray, Alexa647 label, 635/667 nm fluorescence (AID 1118); conditions: BSA-A647 binding, fluorescence 635 nm, higher = more signal;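 further: score merges 667 nm emission intensity and signal-to-noise per printed compound spot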
Albumin (Bos taurus), sequence (P02769 whole entry, looked up): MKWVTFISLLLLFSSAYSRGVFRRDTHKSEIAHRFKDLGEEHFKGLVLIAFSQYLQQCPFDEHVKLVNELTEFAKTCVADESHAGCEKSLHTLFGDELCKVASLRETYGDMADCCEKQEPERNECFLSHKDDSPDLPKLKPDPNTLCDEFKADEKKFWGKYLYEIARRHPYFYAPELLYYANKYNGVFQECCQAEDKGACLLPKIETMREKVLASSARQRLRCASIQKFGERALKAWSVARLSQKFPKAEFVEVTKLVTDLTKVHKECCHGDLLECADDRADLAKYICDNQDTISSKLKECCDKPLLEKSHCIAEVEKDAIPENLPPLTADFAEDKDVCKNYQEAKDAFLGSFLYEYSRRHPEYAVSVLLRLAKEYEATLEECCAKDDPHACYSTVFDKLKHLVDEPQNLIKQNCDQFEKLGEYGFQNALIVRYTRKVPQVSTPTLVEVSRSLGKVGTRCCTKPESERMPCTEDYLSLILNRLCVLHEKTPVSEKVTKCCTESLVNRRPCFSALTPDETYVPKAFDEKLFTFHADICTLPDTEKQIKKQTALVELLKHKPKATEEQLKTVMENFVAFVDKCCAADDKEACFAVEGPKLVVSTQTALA

[2] = small-molecule microarray binders of probe aXIP, primary screen, biochemical, NeuroSMM set, 635/667 nm fluorescence (AID 1119); conditions: higher = more signal, called active from +8 up or from −8 down;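 further: probe is the protein aXip251-270 applied at 1 µg/mL to compound-printed slides; binding of probe to printed compounds measured as 667 nm fluorescence plus signal to noise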
[3] = small-molecule binders of probe aNOTCH3, primary screen, biochemical, small-molecule microarray, 635/667 nm fluorescence (AID 1120); conditions: higher = more signal;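 further: probe is a biotin-tagged antibody raised against NOTCH3 rather than NOTCH3 protein; score merges spot fluorescence near 667 nm with spot signal to noise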
[4] = small-molecule binders of probe aNOTCH2, primary screen, biochemical, small-molecule microarray, 635/667 nm fluorescence (AID 1121); conditions: higher = more signal;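 further: score merges feature fluorescence read at 667 nm with its signal to noise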
[5] = molecular target: Carbonic anhydrase 2 (Homo sapiens) (UniProt P00918); assay: CAII small-molecule binders, profiling panel, biochemical, small-molecule microarray, Alexa647-labelled CAII (AID 1122); conditions: CAII-A647 binding fluorescence, higher = more signal
[6] = COS7 lysate on small-molecule microarray, probe aHis, 635 nm (AID 1123); conditions: COS7 cell lysate, fluorescence, higher = more signal;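 further: z-score combines 667nm fluorescence intensity with signal-to-noise per printed compound spot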
[7] = compound binding in COS7 lysate, probe aLAP1, primary screen, cell lysate, small-molecule microarray (AID 1124); conditions: probe aLAP1, fluorescence, higher = more signal;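 further: lysate comes from COS7 cells expressing LAP1 and is applied at 0.3 µg/mL; score merges spot fluorescence near 667 nm with signal-to-noise over triplicate slides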
[8] = test system: Sam68 (KHDRBS1); assay: Sam68 small-molecule binders, primary screen, biochemical, small-molecule microarray, 635 nm fluorescence (AID 1125); conditions: small-molecule microarray binding, higher = more signal;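 further: score merges 667 nm channel intensity with signal to noise over triplicate slides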
[9] = test system: Chordin-like protein 2 (CHRDL2); assay: CHRDL2 small-molecule binders, primary screen, biochemical, small-molecule microarray, 635 nm fluorescence (AID 1126); conditions: small-molecule microarray binding, fluorescence 635 nm; higher = more signal;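 further: printed compound slides probed with Chrdl2 protein at 4 µg/mL for 1 h at 4 C; score merges 667 nm emission intensity with signal to noise over three replicate slides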
[10] = molecular target: Concanavalin-A (Canavalia ensiformis) (UniProt P02866); assay: ConA small-molecule binders, primary screen, artefact control for SMM control protein annotation, biochemical, small-molecule microarray, Alexa647 label, 635 nm (AID 1127); conditions: ConA-A647 binding fluorescence, higher = more signal;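 further: z combines 667 nm emission intensity with signal-to-noise across three replicate slides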
Concanavalin-A (Canavalia ensiformis), sequence (P02866 whole entry, looked up): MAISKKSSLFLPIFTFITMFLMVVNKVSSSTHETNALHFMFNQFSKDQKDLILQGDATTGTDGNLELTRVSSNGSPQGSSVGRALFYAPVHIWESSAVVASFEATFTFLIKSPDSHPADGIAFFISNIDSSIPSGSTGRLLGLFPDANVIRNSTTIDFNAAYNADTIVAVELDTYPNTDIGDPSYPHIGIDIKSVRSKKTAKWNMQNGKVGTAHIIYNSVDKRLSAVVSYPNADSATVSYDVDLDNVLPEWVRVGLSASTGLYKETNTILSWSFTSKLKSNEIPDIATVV

[11] = anti-His antibody binders, primary screen, artefact control for SMM control protein annotation, biochemical, small-molecule microarray, 635 nm fluorescence (AID 1128); conditions: anti-His Alexa647 antibody binding, higher = more signal;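 further: score merges feature fluorescence with signal-to-noise for each printed compound spot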
[12] = test system: Human papillomavirus type 1a E7 protein (residues 1-88); assay: HPV1a E7 small-molecule binders, primary screen, biochemical, small-molecule microarray, residues 1-88, 635 nm (AID 1129); conditions: small-molecule microarray binding, fluorescence 635 nm; higher = more signal
[13] = molecular target: Focal adhesion kinase 1 (Homo sapiens) (UniProt Q05397); assay: small-molecule microarray binders of FAK, primary screen, biochemical, 635/667 nm fluorescence, BSA, DTT (AID 1130); conditions: PTK2 binding, 635 nm fluorescence, higher = more signal;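 further: composite of spot emission at 667 nm and signal to noise over triplicate slides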
Focal adhesion kinase 1 (Homo sapiens), sequence (Q05397 whole entry, looked up): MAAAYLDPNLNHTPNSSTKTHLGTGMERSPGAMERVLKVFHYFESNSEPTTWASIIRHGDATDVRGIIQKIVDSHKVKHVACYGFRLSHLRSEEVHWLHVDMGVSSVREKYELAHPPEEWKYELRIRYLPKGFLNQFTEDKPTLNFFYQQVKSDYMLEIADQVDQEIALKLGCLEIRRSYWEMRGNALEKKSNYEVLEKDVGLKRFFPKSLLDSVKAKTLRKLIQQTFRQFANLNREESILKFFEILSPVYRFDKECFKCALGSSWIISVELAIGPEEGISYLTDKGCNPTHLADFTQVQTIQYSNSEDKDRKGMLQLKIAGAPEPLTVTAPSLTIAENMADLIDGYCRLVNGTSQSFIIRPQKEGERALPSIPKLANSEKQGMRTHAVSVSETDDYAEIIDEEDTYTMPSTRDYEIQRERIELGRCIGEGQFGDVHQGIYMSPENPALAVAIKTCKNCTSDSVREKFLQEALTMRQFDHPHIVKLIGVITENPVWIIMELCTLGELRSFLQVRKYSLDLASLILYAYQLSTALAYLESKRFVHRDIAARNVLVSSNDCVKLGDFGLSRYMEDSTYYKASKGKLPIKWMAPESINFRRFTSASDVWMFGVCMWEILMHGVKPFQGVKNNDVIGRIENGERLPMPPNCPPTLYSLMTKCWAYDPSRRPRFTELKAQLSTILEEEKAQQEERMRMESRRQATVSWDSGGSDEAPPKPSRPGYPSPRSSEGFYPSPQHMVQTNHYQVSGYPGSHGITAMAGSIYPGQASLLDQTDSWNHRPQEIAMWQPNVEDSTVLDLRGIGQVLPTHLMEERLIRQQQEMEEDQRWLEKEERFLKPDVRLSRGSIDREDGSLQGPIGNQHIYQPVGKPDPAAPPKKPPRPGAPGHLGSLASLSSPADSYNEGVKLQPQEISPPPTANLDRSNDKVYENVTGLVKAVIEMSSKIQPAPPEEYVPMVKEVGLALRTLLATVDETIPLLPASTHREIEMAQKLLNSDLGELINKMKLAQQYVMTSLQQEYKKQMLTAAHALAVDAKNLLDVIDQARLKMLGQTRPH

[14] = test system: Fibrinogen (Alexa647-labelled); assay: fibrinogen binders on compound microarrays, profiling panel, artefact control for SMM control-protein annotation, biochemical, small-molecule microarray, 635/667 nm fluorescence (AID 1131); conditions: fibrinogen-A647 binding fluorescence, higher = more signal;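 further: z-score merges 667 nm fluorescence with per-spot signal-to-noise over triplicate slides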
[15] = molecular target: Follistatin (Homo sapiens) (UniProt P19883); assay: follistatin binders on small-molecule microarrays, primary screen, biochemical, small-molecule microarray, 635/667 nm fluorescence (AID 1132); conditions: FST binding, 635 nm fluorescence, higher = more signal
Follistatin (Homo sapiens), sequence (P19883 whole entry, looked up): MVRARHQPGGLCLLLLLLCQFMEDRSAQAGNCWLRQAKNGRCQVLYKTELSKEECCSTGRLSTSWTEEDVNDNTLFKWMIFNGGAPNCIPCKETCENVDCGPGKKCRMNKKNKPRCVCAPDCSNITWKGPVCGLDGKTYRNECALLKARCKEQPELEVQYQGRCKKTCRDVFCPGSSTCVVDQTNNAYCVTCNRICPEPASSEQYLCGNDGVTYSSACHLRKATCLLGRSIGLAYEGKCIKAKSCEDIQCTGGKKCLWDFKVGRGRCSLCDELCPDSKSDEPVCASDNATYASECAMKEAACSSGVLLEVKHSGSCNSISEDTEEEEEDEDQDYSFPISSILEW

[16] = molecular target: Fibroblast growth factor 2 (Homo sapiens) (UniProt P09038); assay: FGF2 binders on small-molecule microarrays, primary screen, biochemical, small-molecule microarray, 635/667 nm fluorescence (AID 1133); conditions: small-molecule microarray binding, FGF2, fluorescence 635/667; higher = more signal
Fibroblast growth factor 2 (Homo sapiens), sequence (P09038 whole entry, looked up): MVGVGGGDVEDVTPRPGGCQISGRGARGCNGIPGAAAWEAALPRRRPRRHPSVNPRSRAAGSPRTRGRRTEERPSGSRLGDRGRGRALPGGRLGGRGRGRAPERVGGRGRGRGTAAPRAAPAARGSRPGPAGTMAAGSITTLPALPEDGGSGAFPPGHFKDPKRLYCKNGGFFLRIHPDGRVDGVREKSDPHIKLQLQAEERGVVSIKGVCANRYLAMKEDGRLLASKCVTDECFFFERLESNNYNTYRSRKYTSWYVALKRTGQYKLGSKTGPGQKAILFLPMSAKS

[17] = mitochondrial membrane potential change in A549 cells, profiling panel, cell-based, JC-1 fluorescence, basal, 24 h, 100 nL (AID 1138); conditions: higher = more signal;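 further: A549 lung adenocarcinoma cells under basal conditions with no added stimulus; test concentration not given here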
[18] = test system: Lefty1; assay: Lefty1 binders on small-molecule microarrays, primary screen, biochemical, small-molecule microarray, 635/667 nm fluorescence (AID 1139); conditions: small-molecule microarray binding, fluorescence 635/667; higher = more signal
[19] = test system: wheat germ agglutinin (Triticum aestivum), Alexa647-labelled; assay: wheat germ agglutinin binders on compound microarrays, profiling panel, artefact control for SMM control-protein annotation, biochemical, small-molecule microarray, 635/667 nm fluorescence (AID 1140); conditions: WGA-A647 binding, 635 nm fluorescence, higher = more signal;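 further: score merges 667 nm feature emission with signal to noise over triplicate slides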
[20] = molecular target: Luciferin 4-monooxygenase (Photinus pyralis) (UniProt P08659); assay: firefly luciferase enzyme inhibitors, primary screen, biochemical, luminescence, purified enzyme, 2006 set (AID 1141); conditions: SteadyGlo luminescence, 30 min, higher = more signal, called active from +8 up or from −8 down;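 further: cell-free assay with purified firefly luciferase at 100 ng per well in PBS; test concentration not given here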
Luciferin 4-monooxygenase (Photinus pyralis), sequence (P08659 whole entry, looked up): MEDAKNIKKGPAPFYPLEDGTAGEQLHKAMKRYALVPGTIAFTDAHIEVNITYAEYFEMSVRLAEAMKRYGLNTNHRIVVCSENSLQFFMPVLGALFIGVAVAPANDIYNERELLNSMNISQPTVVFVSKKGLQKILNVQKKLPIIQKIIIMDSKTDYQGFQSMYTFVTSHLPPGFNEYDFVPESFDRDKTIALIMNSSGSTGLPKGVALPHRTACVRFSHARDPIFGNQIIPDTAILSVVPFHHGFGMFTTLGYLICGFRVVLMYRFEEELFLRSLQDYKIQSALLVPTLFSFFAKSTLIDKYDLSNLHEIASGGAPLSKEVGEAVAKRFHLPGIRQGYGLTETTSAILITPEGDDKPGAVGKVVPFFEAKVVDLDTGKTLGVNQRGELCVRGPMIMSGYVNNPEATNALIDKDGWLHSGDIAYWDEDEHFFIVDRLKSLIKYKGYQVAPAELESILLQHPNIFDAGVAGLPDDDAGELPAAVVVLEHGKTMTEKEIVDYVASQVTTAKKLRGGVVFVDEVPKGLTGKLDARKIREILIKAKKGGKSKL

Structure (SMILES) | composite z-score [1] | composite Z-score [2] | composite z-score [3] | composite z-score [4] | composite z-score [5] | composite z-score [6] | composite z-score [7] | composite z-score [8] | composite z-score [9] | composite z-score [10] | composite z-score [11] | composite z-score [12] | composite z-score [13] | composite z-score [14] | composite z-score [15] | composite z-score [16] | z-score [17] | composite z-score [18] | composite z-score [19] | z-score [20]
[N-]=[N+]=NCc1ccccc1C[C@@]1(C(=O)NCc2ccccc2)N=C(c2ccc(OCCCO)cc2)O[C@@H]1c1ccccc1 | 0.825 | 0.109 (inactive) | 0.0562 | -0.0389 | 0.28 | 0.86 | -0.401 | 0.474 | -1.01 | 0.266 | 1.87 | 1.13 | 0.621 | 0.483 | 0.327 | -0.165 | 1.79 | -0.698 | 1 | -1.15 (inactive)
CCCCCN1CC=CC23O[C@@H]4/C=C\CCC(C)OC(=O)C4[C@H]2C(=O)N(CCCO)[C@@H]3C1=O (stereo not given in full) | -1.27 | 0.58 (inactive) | -0.357 | -0.161 | 0.97 | 0.1 | 1.62 | -0.237 | -1.15 | -0.521 | -1.7 | -0.719 | -0.249 | -1.63 | -1.3 | -0.965 | 0.684 | -1.2 | -1.08 | -0.637 (inactive)
[N-]=[N+]=NCc1ccccc1C[C@@]1(C(=O)O)N=C(c2ccc(OCCCO)cc2)O[C@@H]1c1ccccc1 | 0.433 | 0.114 (inactive) | -0.133 | 0.0278 | 0.658 | 1.53 | 1.48 | 0.782 | -1.24 | 0.933 | 0.822 | 0.998 | 0.829 | 0.808 | 0.322 | -0.41 | 1.34 | -0.771 | 1.1 | -1.05 (inactive)
C=CCN1C(=O)[C@@]2(O[C@@H](CCO)[C@H]([Si](C)(C)c3ccc(OC)cc3)[C@H]2C)c2cc(N(C=O)c3ccccc3)ccc21 | 0.377 | 0.459 (inactive) | -0.0918 | -0.0895 | 0.246 | 0.396 | 0.222 | 0.807 | -0.332 | 0.67 | 1.03 | 0.721 | -0.115 | 0.373 | 0.203 | 0.0479 | -0.688 | 0.124 | 0.918 | -1.66 (inactive)
COc1ccc(C(=O)Nc2cccc(CN3C(=O)[C@@]4(O[C@@H](CCO)[C@H]([Si](C)(C)c5ccc(OC)cc5)[C@H]4C)c4ccccc43)c2)cc1 | 0.558 | -0.0927 (inactive) | -0.0343 | -0.14 | 0.211 | 0.421 | 0.0002 | 1.18 | -0.143 | 1.01 | 0.338 | 1.07 | -0.177 | 0.795 | 1 | -0.169 | -1.29 | 0.143 | 0.327 | -1.96 (inactive)
CC(C)CCC[C@@H](C)[C@H]1CC[C@@]2(C)C3=C(CC[C@]12C)[C@@]1(C)CC[C@H](OC(=O)CCl)C(C)(C)C1CC3 (stereo not given in full) | 0.256 | 0.222 (inactive) | 0.183 | -0.0829 | 0.153 | 0.555 | -0.0674 | 0.404 | 0.549 | 0.47 | -0.107 | 0.708 | 0.272 | 0.649 | 0.409 | 0.363 | 1.35 | 0.327 | 0.274 | -1.28 (inactive)
CC(C)[Si](C#C[Si](C(C)C)(C(C)C)C(C)C)(O[C@H](C)c1cn([C@H](C)c2ccccc2)nn1)C(C)C | -0.0001 | -0.097 (inactive) | -0.122 | -0.0632 | 0.66 | 0.386 | -0.13 | 1.16 | 0.0747 | 0.927 | 0.467 | 0.796 | 0.768 | 0.179 | 0.465 | 0.261 | 1.8 | 0.751 | 0.625 | -1.4 (inactive)
O=C(O)[C@H]1C[C@H]2C(=O)N[C@@H](Cc3ccccc3)C(=O)N2[C@H]1c1ccc(O)cc1 | -0.728 | 1.09 (inactive) | -0.0918 | -0.0415 | 0.659 | 1.88 | 0.414 | 1.08 | -0.372 | 0.956 | 1.19 | -0.514 | 0.171 | -0.0232 | 1.26 | 0.677 | 1.2 | 0.438 | 0.302 | -1.3 (inactive)
C=C(CCCC)/C(=C/C[C@@H](OC(=O)c1ccncc1)c1ccc(OCCO)cc1)c1cnc2ccccc2c1 | 0.26 | -0.0966 (inactive) | 0.135 | -0.0859 | 0.948 | 0.814 | 2.07 | 1.03 | 1.44 | 1.15 | 0.921 | 0.775 | -0.438 | 0.577 | 1.44 | 1.62 | 0.985 | 1.64 | 1.35 | -2.3 (inactive)
COCCOC(=O)N1C(=O)[C@@]2(c3cc(C#CCNC(N)=O)ccc31)[C@H](C(=O)NC[C@H](O)c1ccccc1)[C@H]1C(=O)O[C@H](c3ccccc3)[C@H](c3ccccc3)N1[C@@H]2c1ccc(O)cc1 | 0.348 | 0.239 (inactive) | -0.0044 | -0.104 | 0.0718 | 1.14 | 1.01 | 0.928 | -0.474 | 1.02 | 0.95 | 0.502 | 0.492 | 0.651 | 1.35 | 0.674 | -0.175 | 0.16 | 0.436 | -1.48 (inactive)
CC(CO)N1C(=O)[C@@H]2C3C(=O)OCCC/C=C\[C@H]3OC23C=CCN(Cc2ccccc2)C(=O)[C@@H]13 (stereo not given in full) | -0.656 | -0.427 (inactive) | -0.189 | -0.177 | 0.866 | -0.255 | -0.285 | -0.164 | -1.64 | -2.2 | -1.18 | -1.47 | -0.55 | -1.52 | -0.742 | -0.426 | 0.935 | -0.532 | -1.54 | -1.56 (inactive)
O=C(N1CCCCC1)[C@@]1(Cc2ccccc2)N=C(c2ccc(OCCCO)cc2)O[C@H]1c1ccccc1 | 0.955 | 0.0926 (inactive) | 0.214 | 0.308 | 0.797 | 3 | 0.849 | 1.23 | -1.34 | 1.11 | 2.02 | 1.07 | 1.42 | 0.124 | 0.622 | -0.12 | -0.741 | -0.341 | 1.07 | -1.52 (inactive)
Cc1ccc(N2C(=O)c3ccccc3[C@](C)(C(=O)NC3CC3)[C@@H]2c2ccc(CO)cc2)nc1 | -0.0191 | 0.186 (inactive) | -0.132 | -0.0698 | 0.78 | 0.529 | 1.18 | -0.501 | 0.407 | -0.816 | -0.373 | -0.644 | -0.0892 | -0.777 | 1.22 | 0.373 | 1.13 | -0.105 | 0.618 | -1.5 (inactive)
Cc1ccc(S[C@]2(C(=O)NCCN3CCOCC3)CC(=O)N(Cc3cc(C(F)(F)F)cc(C(F)(F)F)c3)[C@@H]2c2ccc(CO)cc2)cc1 | 0.0152 | -0.654 (inactive) | -0.304 | -0.0846 | 0.78 | 0.244 | 0.248 | -0.142 | -1.01 | -0.664 | -1.03 | 0.624 | 0.151 | -0.899 | -1.09 | -1.21 | 1.59 | -1.1 | -1.54 | -0.682 (inactive)
C=C(COC)/C(=C/C[C@H](OC(C)=O)c1cccc(OCCO)c1)c1cc(C(=O)OC)ccc1OC | -0.169 | 0.211 (inactive) | -0.0414 | -0.0649 | 0.656 | 0.193 | -0.219 | 0.705 | 1.25 | -0.0821 | 0.349 | -0.131 | -0.402 | -0.488 | 1.51 | 1.4 | -0.0205 | 1.72 | -1.08 | -0.727 (inactive)
Cc1ccc(N2C(=O)c3ccccc3[C@](C)(C(=O)NCC(F)(F)F)[C@@H]2c2ccc(CO)cc2)nc1 | -1.6 | -0.326 (inactive) | -0.403 | -0.177 | 0.869 | -0.552 | 0.0759 | -1.78 | -1.8 | -1.26 | -1.32 | -1.22 | -0.637 | -1.94 | -1.6 | -0.986 | -0.2 | -2.1 | -0.188 | -0.679 (inactive)
CC(C)(C)OC(=O)CC[C@@]12N=C(c3ccc(OCCCO)cc3)O[C@@H]1c1ccccc1CN(Cc1ccccc1)C2=O | -0.478 | 0.976 (inactive) | 0.0026 | -0.11 | 0.418 | 1.73 | -0.0961 | 1.31 | -0.0229 | 1.1 | 2.46 | 1.18 | 1.36 | 0.357 | 1.32 | 1.43 | 1.09 | 0.377 | 0.438 | -1.59 (inactive)
